Source: PubChem BioAssay (National Center for Advancing Translational Sciences (NCATS))
Shown are actives, neighbours in structure and some others; about 7.9% of the full set was active somewhere.
HCMV antiviral – blocks human cytomegalovirus replication; AID 1259415; HFF cells, HCMV-luciferase reporter, 72 h; stronger effect = lower value; activity change, negative = inhibition, % at 57.5 µM; hit rate 4.5% among 410,000; in the data active means activity change below about -60%; inconclusive means no clear call, values can overlap the other calls; inactive means above about -39%
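After 16 h attachment at 37C, HFF cells received test compound and HCMV-luciferase (1 PFU/cell); reporter luminescence read 72 h later, data normalized against buffer-only and known inhibitor Salinomycin.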
MARV entry inh – Marburg virus entry inhibition | AID 540276 | Potency, µM (titrated, usually from 37.8 µM), actives largely listed as inhibitors | hit rate 1.8% among 300,000 | Marburg virus pseudotyped entry inhibition, cell reporter; calls by dose curve; tested in HEK293 cells
FMDV inh – foot and mouth disease virus antiviral activity; FMDV antiviral cell-based qHTS; Potency, µM (series often up to 57.9 µM), actives largely listed as inhibitors; hit rate 1.2% among 410,000; calls by dose curve; tested in HEK293T cells; further: read-out not given here; nearly all actives have a fitted effect of over 45% in size
LASV entry inh – blocks Lassa virus binding to or entry into cells; Lassa virus pseudotype entry inhibition, cell reporter; Potency, µM (highest dose often 37.9 µM), actives largely listed as inhibitors; hit rate 1.2% among 300,000; AID 540256; calls by dose curve; tested in HEK293 cells; further: nearly all actives have a fitted effect of over 50% in size
HCV inh – blocks hepatitis C virus. hit rate 3.4% among 340,000. Huh7.5.1 HCVcc-Cre infection, luciferase reporter, 44 h. Potency, µM (series often up to 41.8 µM), actives largely listed as inhibitors. AID 651820; active means well fitted inhibition curve with a large enough effect; inconclusive means small, poorly fitted or top-dose-only effect, or another doubt; inactive means no such curve, though single readings can be large or run the other way
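Cells seeded at 1,000/well and cultured 4 h, then compounds added followed by HCVcc-Cre virus (~0.5 moi). After 44 h further culture, luciferase substrate was added, plates held 15 min at room temperature, and luminescence read for 15 sec.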
A number is an active result; i = inactive; ? = inconclusive; nt = no result given.

SMILES	HCMV antiviral	MARV entry inh	FMDV inh	LASV entry inh	HCV inh
O=[N+]([O-])c1ccc(-c2nc(C(Cl)Cl)c3ccccc3n2)cc1	-102.4	?	i	?	2µM
CCOc1ccccc1-n1c(O)c(C=Nc2ccc(N(CC)CC)cc2)c(=O)[nH]c1=O	-86.9	i	i	?	i
CN(c1ccccc1)S(=O)(=O)c1ccc(NC(=O)c2nc(S(C)(=O)=O)ncc2Cl)cc1	-111	?	11µM	?	10µM
CCCSc1cc(N2CCCC2)nc(-c2ccccc2)n1	i	i	i	i	i
CCOc1ccc(N2CC(C(=O)Nc3cccc(S(=O)(=O)N4CCCC4)c3)CC2=O)cc1 (stereo unspecified)	i	i	i	?	10µM
CCOC(=O)[C@]12Cc3ccccc3[C@H]1N(Cc1ccccc1)C(=O)c1ccccc12	i	nt	i	nt	i
COc1cccc(-c2nc(NCCN3CCOCC3)c3ccccc3n2)c1O	i	i	i	i	10µM
Cc1cccc2cc(CN(Cc3cccs3)S(=O)(=O)c3ccc4c(c3)OCCO4)c(=O)[nH]c12	-83.9	i	i	?	?
CCCCCCCSc1cc(OC)c(CCNC)cc1OC	-99	?	i	?	?
CCOc1cc(C(=O)Nc2ccc3c(c2)OCO3)ccc1OCCOc1ccccc1Cl	i	i	i	?	i
CN(C(=O)c1ccncc1)C1CCCN(Cc2ccccc2F)C1 (stereo unspecified)	i	i	i	i	i
CC(=NCc1ccc2c(c1)OCO2)c1c(O)n(C)c(=O)n(C)c1=O	i	i	i	i	i
CN(C)CCNC(=O)c1ccc2c(c1)NC(=O)c1ccccc1S2	i	nt	i	nt	8.9µM
CCN1C(=O)/C(=C/c2ccc(N(CC)CC)cc2OC)C(=O)NC1=S	i	nt	35.5µM	nt	i
O=C(Nc1cccnc1)Nc1cccc(F)c1	i	nt	i	nt	i
Cc1ccc(NC(=O)N2CCN(c3ccc(Cl)c(Cl)c3)CC2)cc1	-62.3	?	?	i	nt
CCN(c1ccccc1)S(=O)(=O)c1ccc(NC(=O)c2nc(SC)ncc2Cl)cc1	-86	?	i	?	nt
CCN(CC)S(=O)(=O)c1ccc2c(c1)c(=O)c(C(=O)N1CCN(c3cc(Cl)ccc3C)CC1)cn2C	i	i	i	i	nt
CCOc1ccc(CN2CCN(C(=O)c3cccc4ccccc34)CC2)cc1	?	nt	?	nt	7.1µM
Cc1cccc(-c2nc(-c3ccncc3)no2)c1	i	?	i	10µM	?
c1ccc(-c2ccccc2OCCCN2CCCCCC2)cc1	-72	nt	i	nt	?
Cc1ccc2c(=O)cc(C(=O)Nc3cccc(C(F)(F)F)c3)oc2c1C	i	i	i	i	nt
O=C(CSc1nncn1-c1ccccc1)Nc1cccc(S(=O)(=O)N2CCCCC2)c1	i	i	nt	i	i
Oc1ccc(-c2cnns2)c(O)c1	?	?	i	11µM	?
O=C1C2C=CC=CC2=NC(=S)N1CCN1CCC(=C(c2ccc(F)cc2)c2ccc(F)cc2)CC1 (stereo unspecified)	nt	?	nt	i	nt
SMILES	HCMV antiviral	MARV entry inh	FMDV inh	LASV entry inh	HCV inh
O=C(CC1N=C2c3ccccc3N=C(SCC(=O)Nc3ccccc3F)N2C1=O)NCc1ccc2c(c1)OCO2 (stereo unspecified)	i	i	i	i	nt
Cc1ccc(NS(=O)(=O)c2ccc(N3C(=O)CCC3=O)cc2)cc1	-84.3	i	i	i	i
CC(NC(=O)OCc1ccccc1)C(=O)Oc1cc2oc(=O)cc(-c3ccccc3)c2cc1Cl (stereo unspecified)	-94	i	i	i	i
CCOc1ccc(CCNS(=O)(=O)c2cc(Br)cc3c2N(C(C)=O)CC3)cc1OCC	i	nt	i	i	nt
O=C(Nc1ccccc1)N1CCCN(c2ccc(C(F)(F)F)cn2)CC1	-65.9	nt	?	nt	11.2µM
COc1cccc(-c2sc3ccc(OC)cc3c2-c2ccc(C(N)=O)cc2)c1	i	nt	i	nt	2.51µM
Cc1ccc(C)c(N2CCN(C(=O)c3cc(S(=O)(=O)N4CCC(C)CC4)cn3C)CC2)c1	i	nt	i	i	nt
Cc1ccc(Cn2cc(S(=O)(=O)c3ccccc3)c(=O)c3cc(F)c(N4CCOCC4)cc32)cc1	i	nt	i	i	nt
O=C(c1ccccc1)c1cccc2ccccc12	i	i	i	i	i
CCOC(=O)c1ccc(NC(=O)COc2ccccc2OC)cc1	i	i	i	i	i
COC(=O)c1ccccc1NC(=O)Nc1cccc(OCc2cc(=O)n3cccc(C)c3n2)c1	i	nt	i	i	nt
COC(=O)/C=C1/N/C(=N\c2nc(C)cc(C)n2)N(c2cccc(C)c2)C1=O	?	i	28µM	?	i
COc1ccc(C(=O)N(C)C2CCCN(Cc3ccccc3F)C2)cc1OC (stereo unspecified)	i	i	i	i	i
COc1cc(C(=O)N/N=C(\c2ccccc2)c2ccccn2)cc(OC)c1OC	-102	nt	40µM	nt	?
C=C(C)CNC(=S)N/N=C1\CCCCc2ccccc21	-61	i	i	?	i
CCS(=O)(=O)C(=C1Nc2ccccc2N1)S(=O)(=O)CC	-98	i	i	i	i
CCc1ccc(-n2nc(C)c3c2NC(=O)CSC3c2ccccc2C)cc1 (stereo unspecified)	-79.6	i	?	?	nt
COc1ccc(C2=NC(C)(C)Cc3cc(OC)c(OC)cc32)cc1OC	i	nt	i	nt	i
O=C(c1ccccc1Cl)N1N=C(c2ccc(Br)cc2)CC1c1nc2ccccc2[nH]1 (stereo unspecified)	i	?	i	?	11µM
CC(=O)Nc1cc(C(F)(F)F)ccc1OCCOc1ccccc1	i	i	i	i	10µM
O=C(COc1nncc2ccccc12)Nc1ccc(F)c(F)c1	-101	i	i	?	i
COc1cccc(CNC(=O)CCCn2ccc3cc(S(=O)(=O)N4CCCC4)ccc32)c1	i	?	i	?	?
Cc1nn(-c2ccccc2)c2sc(C(=O)Nc3cccc(Cl)c3)cc12	?	i	i	i	nt
Cc1ccc(CN(Cc2cc3cc4c(cc3[nH]c2=O)OCCO4)Cc2nnnn2Cc2ccco2)cc1	i	?	i	?	?
CCN(Cc1ccccc1)C(=O)Cn1c(=O)n(-c2ccc(Cl)c(Cl)c2)c(=O)c2c(C)c(C(=O)N(C)C)sc21	i	nt	i	i	nt
CC(=O)c1ccc2c(c1)Nc1ccccc1S2	i	i	i	i	?
COc1ccc2[nH]c3c(c2c1)CCN1C(=O)C(CC(=O)NCc2ccc(OC)c(OC)c2)C[C@H](C(=O)N2CCOCC2)[C@@]31C (stereo partly specified)	i	i	i	nt	i
Cc1cccc(NC(=O)c2ccc3[nH]c(C)cc(=O)c3c2)c1	i	i	i	i	nt
Cc1ccc(C)c(NC(=O)Cn2c(=O)n(CCC(C)C)c(=O)c3cccnc32)c1	i	i	i	nt	nt
Cc1cccc(Nc2nnc(-c3ccc(C)c(S(=O)(=O)N4CCN(C)CC4)c3)c3ccccc23)c1	-69.4	?	i	?	nt
